The values that follow come from PubChem BioAssay AID1347076 (National Center for Advancing Translational Sciences (NCATS), 2019).

About 13,000 (3.2%) of roughly 400,000 compounds were called active. Not shown: some 18% with an inconclusive outcome. Many of the other results were omitted from the sample, so actives are more common in it than they were. Unmarked numbers belong to inactive results. Calls follow the shape of the dose curve; as a rule, active = well fitted cell-killing curve with a large enough effect; inconclusive = small, poorly fitted or top-dose-only effect, or effect the other way; inactive = flat fitted curve, though single readings scatter.
% is scaled to controls: 0 for no effect and ±100 for the full control effect; potency is read from the fitted curve at half-maximal effect.

The assay in a line: qHTS assay for MDR1-selective chemotherapeutics: Primary screen using the drug-selected MDR subline cells KB-V1. Also: nearly all actives have a fitted effect of over 60% in size. As to conditions: KB-V1 MDR cells viability, CellTiter-Glo, 72 h; series mostly up to 46.1 µM; activity change, negative = cytotoxicity: at the top concentration. The gist of the method:
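Cytotoxicity toward P-gp-expressing KB-V1 cells was determined as loss of CellTiter-Glo luminescence after 72 h at 37 degrees C. Compounds were tested in quantitative HTS format across a concentration range, with curves fitted to normalized data.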
On the technique in general: In qHTS, concentration-response curves come from the screen itself.
Turning to `O=C(OCc1ccccc1)N1CCC2CC1c1cc(N3CCN(S(=O)(=O)c4cc(Cl)cc(Cl)c4)CC3)ccc12` (stereo not drawn), the “activity change, negative = cytotoxicity” value is -9.13%.
The same measure, in the same setting: the result for `Cc1ccc(OCCSc2nc(-c3cccs3)nc3cc(=O)[nH]n23)cc1Cl` reads -5.26%; that for `Cc1onc(-c2ccc(F)cc2F)c1C(=O)Nc1cccc(C(F)(F)F)c1`, -23.5%; that for `CC(=O)Nc1ccc(N2CCOCC2)c(C(=O)Nc2cccc(C)c2)c1`, -4.2%.
For `CC(Sc1oc(-c2ccco2)nc1S(=O)(=O)c1ccc(Br)cc1)c1ccccc1` (stereo not drawn), the “activity change, negative = cytotoxicity” value was -2.48%.
The same measure, in the same setting: the result for `Cc1nc(CNS(=O)(=O)c2cccnc2)cs1` reads 0.995%.
For the compound `Cc1cccc(COc2ccccc2/C=N/Nc2ccc([N+](=O)[O-])cc2)c1`, the Potency was 16.4 µM (active).
Regarding `CCn1c(=N)n(CC(=O)c2cccc(OC)c2)c2ccccc21`, the Potency was 8.2 µM (active).
`Cc1ccc(NC(=O)Cn2sc3ccccc3c2=O)cc1`: the “activity change, negative = cytotoxicity” value is -4.65%.
The same measure, in the same setting: as for `O=C(CN1CCN(c2ccccn2)CC1)N1CCc2ccccc21`, the figure is 19.5%; as for `Cc1nn(-c2ccccc2)c(C)c1NC(=O)COC(=O)c1cc(Cl)ccc1O`, -4.72%; as for `O=C1NC(O)CCN1C1CC(O)C(CO)O1` (stereo not drawn), 3.08%.
For the compound `COc1ccc(Cl)cc1NC(=O)CCS(=O)(=O)c1ccc(Br)cc1`, the “activity change, negative = cytotoxicity” value was -12.7%.
With `O=C(Nn1cnc2ccccc2c1=O)c1ccccc1`, the “activity change, negative = cytotoxicity” value was -7.07%.
Turning to `CCc1ccc(S(=O)(=O)Nc2cc3c(C(=O)OCc4ccccc4)c(C)oc3c3ccccc23)cc1`, the “activity change, negative = cytotoxicity” value is 0%.
As to `COc1ccccc1NC(=O)C1=C(C)Nc2nc3ccccc3n2C1c1cccs1` (stereo not drawn), the Potency is 5.8 µM (active).
Turning to `CCCCNC(=O)CCNC(=O)c1ccc(C(C)(C)C)cc1`, the Potency is 14.6 µM (active).
For the compound `O=C(CC(O)(C(F)(F)F)C(F)(F)F)Nc1ccc(Cl)c(Cl)c1`, the Potency is 3.26 µM (active).
With `O=S1(=O)N=C(Oc2cccc(Br)c2)c2ccccc21`, the “activity change, negative = cytotoxicity” value is 5.35%.
Still for that read-out and setting: the result for `C[C@H]1CCC(=O)N([C@H](CSc2ccccc2)Cc2ccccc2)CC1` reads -9.51%; that for `CC(C)C[C@H]1CNC(=O)C(=O)N1C[C@@H]1CCCN1C[C@H](Cc1ccccc1)N1C[C@H](CC(C)C)N(CC2CCCCCC2)C(=O)C1=O`, 1.82%.
The same measure, in the same setting: the result for `COc1cccc(CNC(=O)CCC2CCCN(C(=O)c3cc(C)[nH]n3)C2)c1` (stereo not drawn) reads 0%; that for `CNC(=O)C[C@H]1C(=O)N(Cc2ccccc2)C[C@@H]1CSC`, 1.19%.
Still for that read-out and setting: the result for `COc1ccc([N+](=O)[O-])cc1NC(=O)CCc1ccccc1` reads -17.9%.
On to `Cc1cc(Nc2ccc(C(=O)N3CCCCC3)cc2)c2cccc(C)c2n1`, for which the “activity change, negative = cytotoxicity” value was -12.8%.
Turning to `O=C(Nc1ccc(Cl)cc1)Nc1ccc(C(=O)N2CCOCC2)cc1`, the “activity change, negative = cytotoxicity” value is -1.12%.
In the case of `CC1(Oc2ccc(Cl)cc2)CCN(Cc2csc3ccccc23)C1` (stereo not drawn), the “activity change, negative = cytotoxicity” value was 6.11%.
The same measure, in the same setting: as for `O=C1NC[C@H](CCCCN2C[C@H](Cc3ccc(O)cc3)N(CCc3ccccc3)C(=O)C2=O)N(CCc2ccccc2)C1=O`, the figure is 1.54%.
